Assay [1] addresses Serine/threonine-protein kinase 26 (Homo sapiens) (UniProt Q9P289). As to conditions: at 1 µM.
Assay [2] deals with Serine/threonine-protein kinase PAK 1 (Homo sapiens) (UniProt Q13153). As to conditions: at 0.1 µM.
For assay [3] the target is unchanged. The settings on record: at 1 µM.
Assay [4] addresses Serine/threonine-protein kinase PAK 2 (Homo sapiens) (UniProt Q13177). As to conditions: at 0.1 µM.
Assay [5] has the same target. As to conditions: at 1 µM.
Assay [6] has as its target Serine/threonine-protein kinase PAK 3 (Homo sapiens) (UniProt O75914). As to conditions: at 0.1 µM.
For assay [7] the target is unchanged. As to conditions: at 1 µM.
The target in assay [8] is Serine/threonine-protein kinase PAK 5 (Homo sapiens) (UniProt Q9P286). As to conditions: at 0.1 µM.
For assay [9] the target is unchanged. The settings on record: at 1 µM.
In assay [10] the target is Serine/threonine-protein kinase PAK 6 (Homo sapiens) (UniProt Q9NQU5). As to conditions: at 0.1 µM.
The target is the same in assay [11]. The settings on record: at 1 µM.
For assay [12], the system named is Tyrosine-protein kinase ABL1 (Homo sapiens), P00519 [E255K]. As to conditions: at 0.1 µM.
Assay [13] has the same test system. The settings on record: at 1 µM.
Assay [14] concerns Tyrosine-protein kinase ABL1 (Homo sapiens), P00519 [H396P]. The settings on record: at 0.1 µM.
The test system is the same in assay [15]. The settings on record: at 1 µM.
The subject of assay [16] is Tyrosine-protein kinase ABL1 (Homo sapiens), P00519 [M351T]. The settings on record: at 0.1 µM.
The test system is the same in assay [17]. As to conditions: at 1 µM.
The subject of assay [18] is Tyrosine-protein kinase ABL1 (Homo sapiens), P00519 [Q252H]. As to conditions: at 0.1 µM.
Assay [19] has the same test system. The settings on record: at 1 µM.
For assay [20], the system named is Tyrosine-protein kinase ABL1 (Homo sapiens), P00519 [T315I]. As to conditions: at 0.1 µM.

Sequence of Serine/threonine-protein kinase PAK 1 (Homo sapiens) (Q13153 whole entry): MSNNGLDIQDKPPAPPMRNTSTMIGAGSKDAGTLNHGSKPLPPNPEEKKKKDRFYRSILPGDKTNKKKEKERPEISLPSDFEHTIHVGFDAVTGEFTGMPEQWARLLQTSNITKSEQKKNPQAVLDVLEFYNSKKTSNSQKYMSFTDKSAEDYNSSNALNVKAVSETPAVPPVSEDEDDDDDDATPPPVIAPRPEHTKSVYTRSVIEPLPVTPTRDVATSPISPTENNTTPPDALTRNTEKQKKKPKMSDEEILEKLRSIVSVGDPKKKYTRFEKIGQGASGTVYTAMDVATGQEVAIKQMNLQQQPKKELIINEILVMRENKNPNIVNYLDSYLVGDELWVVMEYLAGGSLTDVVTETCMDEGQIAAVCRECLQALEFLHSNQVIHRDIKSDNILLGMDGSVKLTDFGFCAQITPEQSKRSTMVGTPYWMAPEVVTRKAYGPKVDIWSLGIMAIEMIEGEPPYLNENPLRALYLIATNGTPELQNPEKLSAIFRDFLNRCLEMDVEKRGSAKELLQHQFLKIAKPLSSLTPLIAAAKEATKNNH
Sequence of Serine/threonine-protein kinase PAK 3 (Homo sapiens) (O75914 whole entry, looked up): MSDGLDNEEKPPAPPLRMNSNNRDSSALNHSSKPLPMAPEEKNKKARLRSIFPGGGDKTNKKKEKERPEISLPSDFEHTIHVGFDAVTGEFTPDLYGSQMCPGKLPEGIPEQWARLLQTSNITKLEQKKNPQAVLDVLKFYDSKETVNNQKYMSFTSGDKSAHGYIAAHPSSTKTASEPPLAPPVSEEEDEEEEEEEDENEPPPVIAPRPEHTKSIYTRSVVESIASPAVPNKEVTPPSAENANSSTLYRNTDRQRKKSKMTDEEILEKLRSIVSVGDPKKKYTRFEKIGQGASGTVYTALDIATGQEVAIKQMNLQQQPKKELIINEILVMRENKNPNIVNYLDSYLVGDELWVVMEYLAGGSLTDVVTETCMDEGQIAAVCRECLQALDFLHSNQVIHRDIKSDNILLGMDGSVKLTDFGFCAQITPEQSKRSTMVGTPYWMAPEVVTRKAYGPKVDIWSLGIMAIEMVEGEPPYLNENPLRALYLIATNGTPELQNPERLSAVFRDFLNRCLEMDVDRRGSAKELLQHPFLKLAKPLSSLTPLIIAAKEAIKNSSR
Sequence of Serine/threonine-protein kinase 26 (Homo sapiens) (Q9P289 2-416 limits assumed): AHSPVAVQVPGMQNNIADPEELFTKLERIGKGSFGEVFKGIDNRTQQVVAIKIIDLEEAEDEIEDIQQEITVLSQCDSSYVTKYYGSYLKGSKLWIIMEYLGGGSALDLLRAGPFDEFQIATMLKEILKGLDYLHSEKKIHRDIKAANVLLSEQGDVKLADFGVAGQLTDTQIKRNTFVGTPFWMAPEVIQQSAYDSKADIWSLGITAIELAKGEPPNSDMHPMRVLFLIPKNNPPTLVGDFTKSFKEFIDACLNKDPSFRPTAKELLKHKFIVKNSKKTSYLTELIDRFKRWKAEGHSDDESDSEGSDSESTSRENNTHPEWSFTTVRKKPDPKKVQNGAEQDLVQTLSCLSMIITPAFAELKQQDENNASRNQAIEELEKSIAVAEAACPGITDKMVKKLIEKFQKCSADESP
Sequence of Serine/threonine-protein kinase PAK 5 (Homo sapiens) (Q9P286 whole entry, looked up): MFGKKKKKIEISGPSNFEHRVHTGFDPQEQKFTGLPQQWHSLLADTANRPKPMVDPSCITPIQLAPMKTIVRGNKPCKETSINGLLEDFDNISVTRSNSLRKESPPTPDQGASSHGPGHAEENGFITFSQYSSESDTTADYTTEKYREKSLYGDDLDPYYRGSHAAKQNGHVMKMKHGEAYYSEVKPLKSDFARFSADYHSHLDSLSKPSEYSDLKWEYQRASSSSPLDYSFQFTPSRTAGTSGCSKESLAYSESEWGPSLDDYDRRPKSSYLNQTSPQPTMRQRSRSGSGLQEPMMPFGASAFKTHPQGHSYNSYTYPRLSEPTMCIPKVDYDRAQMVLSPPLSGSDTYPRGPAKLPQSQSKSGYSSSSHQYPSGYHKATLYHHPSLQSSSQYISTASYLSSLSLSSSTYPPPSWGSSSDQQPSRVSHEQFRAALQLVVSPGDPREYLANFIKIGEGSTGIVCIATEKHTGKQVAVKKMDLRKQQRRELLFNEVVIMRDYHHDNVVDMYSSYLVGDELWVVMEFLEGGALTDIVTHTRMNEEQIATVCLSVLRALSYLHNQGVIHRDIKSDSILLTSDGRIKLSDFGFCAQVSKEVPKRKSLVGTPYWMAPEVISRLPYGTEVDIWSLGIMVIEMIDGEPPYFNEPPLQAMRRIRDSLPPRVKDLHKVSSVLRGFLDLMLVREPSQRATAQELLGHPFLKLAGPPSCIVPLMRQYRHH
Sequence of Serine/threonine-protein kinase PAK 6 (Homo sapiens) (Q9NQU5 whole entry, looked up): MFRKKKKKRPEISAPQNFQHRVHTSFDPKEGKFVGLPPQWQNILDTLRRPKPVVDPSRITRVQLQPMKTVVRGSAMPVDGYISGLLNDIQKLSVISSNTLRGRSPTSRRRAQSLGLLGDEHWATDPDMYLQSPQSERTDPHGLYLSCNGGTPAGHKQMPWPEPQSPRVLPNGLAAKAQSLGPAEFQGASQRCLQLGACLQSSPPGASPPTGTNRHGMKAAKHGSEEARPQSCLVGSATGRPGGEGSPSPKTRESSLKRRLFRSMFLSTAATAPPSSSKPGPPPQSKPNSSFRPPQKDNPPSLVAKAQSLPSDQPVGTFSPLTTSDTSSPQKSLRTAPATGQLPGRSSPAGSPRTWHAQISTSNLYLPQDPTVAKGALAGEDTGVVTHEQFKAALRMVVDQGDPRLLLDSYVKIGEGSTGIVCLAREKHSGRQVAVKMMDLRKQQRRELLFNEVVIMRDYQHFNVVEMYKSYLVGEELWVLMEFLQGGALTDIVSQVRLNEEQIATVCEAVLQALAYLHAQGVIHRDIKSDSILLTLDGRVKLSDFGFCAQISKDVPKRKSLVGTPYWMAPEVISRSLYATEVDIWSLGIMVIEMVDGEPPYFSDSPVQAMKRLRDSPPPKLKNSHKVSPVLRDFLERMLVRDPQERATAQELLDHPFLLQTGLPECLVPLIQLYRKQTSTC
Sequence of Serine/threonine-protein kinase PAK 2 (Homo sapiens) (Q13177 whole entry): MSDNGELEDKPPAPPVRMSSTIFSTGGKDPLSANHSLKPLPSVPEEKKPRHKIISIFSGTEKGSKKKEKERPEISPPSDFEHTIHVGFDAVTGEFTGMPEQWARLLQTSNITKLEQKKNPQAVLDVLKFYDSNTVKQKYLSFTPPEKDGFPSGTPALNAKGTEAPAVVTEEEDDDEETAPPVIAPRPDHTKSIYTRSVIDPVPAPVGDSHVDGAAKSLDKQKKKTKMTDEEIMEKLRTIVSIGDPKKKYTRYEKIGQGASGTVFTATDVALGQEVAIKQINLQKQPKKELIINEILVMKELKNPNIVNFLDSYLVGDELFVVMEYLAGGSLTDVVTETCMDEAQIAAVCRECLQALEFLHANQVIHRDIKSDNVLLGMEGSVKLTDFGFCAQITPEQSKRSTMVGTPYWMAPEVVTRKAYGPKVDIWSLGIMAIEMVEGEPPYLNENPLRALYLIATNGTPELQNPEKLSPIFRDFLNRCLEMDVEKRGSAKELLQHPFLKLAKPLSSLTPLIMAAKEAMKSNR

Usually inhibition stands for the relative decrease from the control value, in per cent. In the case of `COc1cccc(-n2ncc3c(N/N=C/c4ccc(C(=O)NCCN(C)C)cc4)ncnc32)c1`, the inhibition turned out to be 0.63% in [1]; 7.17% in assay [2]; 5.32% in [3]; 1.01% in assay [4]; 1.56% in assay [5]; 2.69% in assay [6]. The inhibition in [7] stood at 3.69%; in [8] it was 12.8%; in assay [9] it was 7.55%; in [10] it was 1.68%; in assay [11] it was 12.9%; in assay [12], 92.1%. In addition, the inhibition in assay [13] is 94.7%; in [14], 93.9%; in assay [15], 95%; in assay [16], 92.3%; in assay [17] it was 95.5%; in [18] it was 94.2%. The values for the inhibition in [19] and in [20] were 95.4% and 84.6%, respectively.
In the case of `COc1ccccc1-c1cc(/C=C2\C(=O)Nc3ncc(Br)cc32)cc(Br)c1O`, the inhibition in [1] came out at 13.5%; in [2] it was 6.7%; in assay [3] it was 6.23%; in assay [4], 1.92%; in assay [5], 2.48%; in assay [6], 4.55%. Moreover, the inhibition was 5.35% in [7]; 0.29% in [8]; 0.44% in assay [9]; -1.24% in assay [10]; -6.64% in assay [11]; 5.22% in assay [12]. Further, the inhibition amounted to 22.3% in assay [13]; 6.17% in assay [14]; 21.9% in assay [15]; 5.09% in assay [16]; 19.8% in [17]; 6.3% in assay [18]. The inhibition in assay [19] was determined as 20.5%; in assay [20] it was 1.82%.
`COC(=O)Nc1nc2cc(Oc3ccc(NC(=O)Nc4ccccc4)cc3)ccc2[nH]1`: the inhibition was 0.25% in [1]; 0.78% in assay [2]; 3.46% in assay [3]; 1.73% in assay [4]; 0.63% in assay [5]; 3.68% in assay [6]. The inhibition in [7] was 4.15%; in [8] it was -3.58%; in assay [9], -3.97%; in assay [10], -4.28%; in [11] it was -2.94%; in assay [12], 4.95%. Besides, the inhibition turned out to be 11.4% in [13]; 14.1% in [14]; 41% in [15]; 28.9% in assay [16]; 47.8% in [17]; 22.5% in assay [18]. Further, the inhibition in assay [19] came to 51.8%; in [20], 15.9%.
`COc1c(C(N)=O)cc(-c2ccc(Cl)cc2)cc1-c1ccc(S(N)(=O)=O)cc1`: the inhibition in [1] amounted to 1.45%; in assay [2] it was 6.68%; in assay [3], 12.1%; in [4], 2.72%; in [5], 2.55%; in assay [6], 4.51%. In addition, the inhibition was 7.97% in assay [7]; 6.72% in assay [8]; 3.56% in assay [9]; -7.76% in assay [10]; -4.53% in assay [11]; 2.38% in assay [12]. In addition, the inhibition in assay [13] was found to be 3.7%; in [14], 3.77%; in assay [15], 5.78%; in assay [16], 1.02%; in assay [17], 1.14%; in assay [18], 3.13%. In addition, the inhibition in [19] is 5.89%; in [20], 3.24%.
Regarding `CC1(C)CC(n2cnc(-c3ccc(F)cc3)c2-c2ccnc(N)n2)CC(C)(C)N1`, the inhibition in assay [1] was -4.55%; in assay [2], 0.1%; in assay [3], 2.11%; in assay [4], -0.56%; in [5], 0.36%; in assay [6] it was 0.33%. Also, the inhibition in assay [7] is 0.79%; in [8], 4.67%; in assay [9], 0.79%; in assay [10], 1.59%; in [11], -4.18%; in assay [12] it was 1.94%. The inhibition in assay [13] was 2.09%; in [14], 0.18%; in [15], 0.59%; in assay [16], 2.43%; in assay [17], 0.27%; in assay [18], 0.65%. In addition, the inhibition was 0.31% in assay [19] and 1.92% in assay [20].
On to `CCS(=O)(=O)c1ccc(OC)c(Nc2ncc(-c3cccc(C(C)=O)c3)o2)c1`, for which the inhibition was 1.58% in assay [1]; 8.45% in [2]; 1.48% in [3]; 2.47% in [4]; 1.36% in assay [5]; -0.54% in assay [6]. Further, the inhibition in assay [7] worked out at 3.98%; in [8] it was 7.26%; in assay [9], 8.72%; in assay [10] it was 7.53%; in [11], 7.27%; in assay [12], 15.3%. Moreover, the inhibition in assay [13] turned out to be 61.6%; in [14] it was 19.3%; in [15], 67.3%; in [16], 20.5%; in assay [17], 68.5%; in [18] it was 30.4%. Moreover, the inhibition was 78% in assay [19] and 2.67% in assay [20].
Turning to `CS(=O)(=O)Nc1ccc(-c2ccc3c(NC(=O)C4CC4)n[nH]c3c2)cc1`, the inhibition was -2.98% in [1]; 3.5% in assay [2]; 5.34% in [3]; 1.62% in [4]; 1.36% in assay [5]; 3.41% in [6]. The inhibition in [7] was 4.16%; in assay [8] it was -0.3%; in assay [9], 0.91%; in assay [10], 0.76%; in assay [11], 5.45%; in [12], 2.53%. The inhibition in assay [13] stood at 5.92%; in [14] it was 4.24%; in [15] it was 17.5%; in [16], 4.89%; in [17], 20.3%; in assay [18], 4.73%. Besides, the inhibition in assay [19] turned out to be 9.35%; in assay [20], 4.61%.
Turning to `CNC(=O)c1cncc(/C=C/c2ccccc2C)c1`, the inhibition in assay [1] worked out at 2.47%; in assay [2], 4.67%; in assay [3], 7.54%; in [4], 2.06%; in assay [5], 2.02%; in [6] it was 4.95%. The inhibition was 5.93% in assay [7]; 15.4% in assay [8]; 4.8% in [9]; -2.91% in assay [10]; 12% in assay [11]; 4.47% in [12]. Further, the inhibition in assay [13] came to 16.5%; in assay [14] it was 6.03%; in assay [15], 28.8%; in assay [16], 6.13%; in [17], 22.7%; in [18] it was 5.28%. Also, the inhibition came to 19.3% in [19] and 1.47% in [20].
Regarding `NC(=O)c1ccc2c(-c3ccnc(NCCCO)n3)c(-c3ccc(F)cc3)nn2c1`, the inhibition in assay [1] was -2.28%; in [2], 7.12%; in assay [3] it was 6.41%; in [4], 2.25%; in [5], 2.24%; in assay [6], 4.61%. Also, the inhibition is 4.88% in assay [7]; 0.64% in [8]; -4.27% in assay [9]; 5.26% in assay [10]; -5.05% in assay [11]; 4.7% in assay [12]. For the same compound, the inhibition worked out at 7.28% in assay [13]; 6.27% in assay [14]; 8.34% in [15]; 3.9% in [16]; 10.1% in [17]; 5.67% in assay [18]. Also, the inhibition in [19] was 10.2%; in [20], 2.91%.

The record behind these values is ChEMBL document CHEMBL1961873, “Compounds: GSK PKIS; Assays: Nanosyn kinase panel” (2012).
